Screening data as filed in PubChem.
A selection: hits, their analogues and other compounds. The true share with any hit is near 2.2%.
IL-2 act: qHTS of IL-2 Activators; actives 0.065% (n = 360,000); activation, % (series mostly up to about 46 µM); IL-2 activation reporter assay, cell-based qHTS; stimulated with anti-CD3/CD4/CD28 beads; in transgenic mouse T cells; in the data active = activation above about 50%; inconclusive = mostly about 30% to 49%; also: 0% is about no effect
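Readout is EGFP and DsRed signal by fluorescent plate cytometry after 18 h at 37 degrees C. Transgenic mouse T cells (750/well) received compound for 60 min before bead stimulation (anti-CD3, anti-CD4, anti-CD28); memory T cells served as non-tolerant control.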
rTrxR1 inhibitor: qHTS Assay for Inhibitors of Mammalian Selenoprotein Thioredoxin Reductase 1 (TrxR1): qHTS; Thioredoxin reductase 1, cytoplasmic (Rattus norvegicus), O89049; recombinant rTrxR1, NADPH fluorescence consumption, selenite substrate; Potency, µM (highest dose often 114 µM), for inactives: at the top dose activity change, negative = inhibition, actives largely listed as inhibitors; actives 1% (n = 390,000); AID 588453, 2011; also: potency is read from the fitted curve at half-maximal effect; % is scaled to controls: 0 for no effect and ±100 for the full control effect; nearly all actives have a fitted effect of over 65% in size
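Rat TrxR1 (90 nM in the dispensed reagent) was pre-reduced with 400 uM NADPH for 5 min at room temperature, then incubated with compound for 15 min. After 400 uM selenite was added, NADPH fluorescence (Ex 340/Em 450 nm) was followed for 8 min.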
TrxR1 substrate: qHTS Assay for Substrates of Mammalian Selenoprotein Thioredoxin Reductase 1 (TrxR1): qHTS; Thioredoxin reductase 1, cytoplasmic (Rattus norvegicus), O89049; actives 0.01% (n = 390,000); Potency, µM (highest dose often 114 µM), inactives show at the highest dose activity change, negative = substrate turnover; purified TrxR1 substrate turnover, NADPH consumption readout; also: potency is read from the fitted curve at half-maximal effect; % is scaled to controls: 0 for no effect and ±100 for the full control effect; nearly all actives have a fitted effect of over 50% in size
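Rat TrxR1, dispensed at 90 nM, was prereduced with 400 uM NADPH (final) for 5 min at ~22 deg C, then incubated with compound 15 min before 400 uM selenite. A first-read NADPH fluorescence drop versus no-compound background flagged substrates.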
Giardia kill: Small Molecules that selectively kill Giardia lamblia: qHTS; AID 540267, 2011; activity change, % at 7.66 µM, hits read low; Giardia lamblia trophozoite viability; actives 0.15% (n = 340,000); in the data active = activity change below about -80%; inconclusive = between about -30% and that limit;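 also: parasites exposed to compound for two days anaerobically before the ATP read; % is scaled to controls: 0 for no effect and ±100 for the full control effect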
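Compounds were tested on trophozoites seeded at 100 cells/well and held 48 hrs at 37 deg C anaerobically. An ATP-based luminescent kit measured the remaining live cells.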
BRCA1 expr up: qHTS Assay to Identify Small Molecule Activators of BRCA1 Expression | MCF7-BRCA1-FFLuc reporter, luminescence, 48 h; response scale: scaled: vehicle 0%, 10 µM genistein 100% | Potency, µM (doses to about 46.1 µM), inactives show at the highest dose activation, actives largely listed as activators | actives 1.1% (n = 380,000); also: potency is read from the fitted curve at half-maximal effect; nearly all actives have a fitted effect of over 80% in size
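MCF7-BRCA1-FFLuc, 2000 cells/well; 2 h attach, 37 °C/5% CO2; compound 48 h; luciferase substrate 15 min; luminescence end-point. Norm. to genistein 10 microM max activation and DMSO; concentration-response curves fitted.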
mIDH1 inhibitor: qHTS for Inhibitors of mutant isocitrate dehydrogenase 1 (IDH1): qHTS. Potency, µM (highest dose often 76.6 µM), for the others: at the highest dose activity change, negative = inhibition, actives largely listed as inhibitors. actives 0.093% (n = 390,000). IDH1-R132H enzyme, NADPH consumption, diaphorase/resazurin fluorescence. AID 602179, 2012; also: potency is read from the fitted curve at half-maximal effect; % is scaled to controls: 0 for no effect and ±100 for the full control effect; nearly all actives have a fitted effect of over 65% in size
Target sequence (O75874 whole entry R132H, stated change not applied): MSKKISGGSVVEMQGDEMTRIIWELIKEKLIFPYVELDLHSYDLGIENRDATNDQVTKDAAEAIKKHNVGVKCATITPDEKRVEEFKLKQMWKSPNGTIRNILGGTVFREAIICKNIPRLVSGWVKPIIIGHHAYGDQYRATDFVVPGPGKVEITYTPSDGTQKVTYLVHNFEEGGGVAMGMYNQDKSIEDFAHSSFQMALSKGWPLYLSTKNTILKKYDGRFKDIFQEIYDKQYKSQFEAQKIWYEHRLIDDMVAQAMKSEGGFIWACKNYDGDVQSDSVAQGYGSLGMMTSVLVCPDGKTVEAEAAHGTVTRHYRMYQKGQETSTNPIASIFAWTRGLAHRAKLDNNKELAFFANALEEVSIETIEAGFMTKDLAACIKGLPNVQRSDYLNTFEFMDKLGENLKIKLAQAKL
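IDH1-R132H (0.5 ug/mL dispensed) in pH 7.5 Tris buffer was preincubated 30 min with compound, then given a substrate mix of 0.016 mM NADPH and 2 mM alpha-KG for 80 min at room temperature; remaining NADPH was read by diaphorase/resazurin fluorescence.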
* marks the source's active call; other numbers are inactive results; u = inconclusive; x = no result given; [ ] = dose if it differs, or a comment. Unless noted, calls follow the shape of the dose curve; as a rule, active = well fitted curve in the direction sought with a large enough effect; inconclusive = small, poorly fitted or top-dose-only effect, or another doubt; inactive = no such curve, though single readings can be large; an effect the other way counts as inactive or inconclusive.

SMILES	IL-2 act	rTrxR1 inhibitor	TrxR1 substrate	Giardia kill	BRCA1 expr up	mIDH1 inhibitor
O=C(Oc1ccc(N(C(=O)c2ccncc2)S(=O)(=O)c2cccs2)cc1)c1ccncc1	0	40µM*	3%	-15	7%	7%
Cc1nc(C(C)NC(=O)c2cc(COc3ccc(C)c(C)c3)on2)c(C)s1 (configuration not stated)	-1	16%	0%	-20	5.6µM*	4%
Cc1ccc(N2CCN(C(=O)c3cn(C)c4ccc(S(=O)(=O)N5CCC(C)CC5)cc4c3=O)CC2C)cc1 (configuration not stated)	x	21%	-3%	x	x	18%
N/C(=N\OC(=O)/C=C/c1ccccc1)c1ccccc1	-1	2%	4%[57.1 µM]	13	7.1µM*	0%
Cc1ccc(-c2nnc(SCc3ccccc3)o2)cc1	x	21%[57.1 µM]	0%[57.1 µM]	x	x	-11%
CCc1ccc(NS(=O)(=O)c2ccc3[nH]cc(C(=O)NCCCOC(C)C)c(=O)c3c2)cc1	x	5%	-3%	x	x	0%
COc1ccc(NC(C)=O)cc1S(=O)(=O)N1CCn2cccc2C1C (configuration not stated)	0	50µM*	-11%	-4	1%	-9%
O=c1c2ccccc2nc2n1CC/C2=C/N1CCN(c2cccc(C(F)(F)F)c2)CC1	-2	14µM*	-1%	10	-33%	7%
CCOc1ccc(-c2cc3nc(C4CCN(C(=O)OC(C)(C)C)CC4)c(C(=O)Nc4c(C)cccc4C)cn3n2)cc1	x	28%	57%	x	x	-7%
COc1ccc(/C=N/Nc2ccccn2)cc1OC	0	11%	-3%	0	10µM*	-3%
Cc1ccc(C2=Nc3ccccc3NC(c3ccncc3)=N2)cc1	x	4%	-11%	x	x	x
COc1ccc(C(=O)Nc2ccccc2C(=O)Nc2ccccc2C(=O)O)cc1	-1	-18%	-17%	u	u	13%
c1ccc2sc(-c3ccncc3)nc2c1	-1	10%	3%	21	u	6%
CCOC(=O)c1c(N)sc(N)c1C(=O)OCC	1	-11%	-3%	-10	-39%	-12%
Cc1ccc(Sc2c([N+](=O)[O-])c(=O)n(C)c3ccccc23)cc1	-1	2µM*	1%	-26	-32%	-1%
COc1ccc(NC(=O)C2CCC(CNS(=O)(=O)c3csc(C(N)=O)c3)CC2)cc1 (configuration not stated)	x	13%[57.1 µM]	1%[57.1 µM]	x	11%	-6%
Cc1ccc2nc(NC(=O)COC(=O)CSc3nc(C)cc(C)n3)sc2c1	-2	19%	6%[57.1 µM]	-1	10µM*	2%
O=c1oc2ccccc2c(N2CCCCC2)c1CN1CCCCC1	-4	25µM*	0%	-13	4%	0%
CCCn1c(SCc2nc(-c3ccccc3OCC)no2)nnc1-c1ccc(Cl)cc1	x	15%	-6%	x	x	-21%
CCCCN(C(=O)C1CCC(CNS(=O)(=O)c2cccc3nsnc23)CC1)c1ccccc1 (configuration not stated)	x	18%	-4%	x	x	-12%
CCc1ccccc1NC(=O)C(=O)c1cc(C)n(-c2ccccc2F)c1C	x	10%	14%	x	x	14%
COc1cccc(C(=O)Nc2cccc(-c3cn4c(C)csc4n3)c2)c1OC	x	20%[57.1 µM]	4%[57.1 µM]	x	18%	5%
Cc1ccc(O)c(NC(=S)NC(=O)CC(C)C)c1	4	-11%	11%[57.1 µM]	-5	13µM*	3%
COc1ccc(N=C2SCC(=O)N2Cc2ccccc2)cc1	-4	-16%[57.1 µM]	-6%[57.1 µM]	-20	-5%	6%
CCOc1ccc(C(=O)/C=C/c2cn(CC(O)CN3CCc4ccccc43)c3ccccc23)cc1 (configuration not stated)	x	9%	-2%	x	-51%	5%
SMILES	IL-2 act	rTrxR1 inhibitor	TrxR1 substrate	Giardia kill	BRCA1 expr up	mIDH1 inhibitor
Cc1cccc(OCC(=O)Nc2sc3c(c2C#N)CCC3)c1	-1	19%	12%	6	10µM*	2%
CN(CC(=O)O)c1ccc(C=O)cc1	x	-10%	-20%	x	x	x
COc1ccc(CCNC(=O)c2ccc(SC)cc2OC)cc1	-1	16%[57.1 µM]	6%[57.1 µM]	-24	-12%	3%
CCOC(=O)CNC(=O)CSc1nnc(C)c(=O)[nH]1	0	7%	4%	7	1%	1%
O=C1OCCN1/N=C/c1ccc([N+](=O)[O-])o1	-1	u	4%	-92*	-31%	9%
O=C1c2[nH]nc(-c3ccccc3O)c2C(c2ccccc2)N1Cc1ccco1 (configuration not stated)	1	7%[57.1 µM]	-2%[57.1 µM]	2	-45%	0%
Cc1ccc2c(=O)c(C(=O)c3ccccc3)cn(CC(=O)NCc3ccccc3)c2n1	x	25%	3%	x	x	5%
COc1ccc(N2C(=O)c3ccccc3NC23CCCC3)cc1	0	9%[57.1 µM]	39%	-27	6.3µM*	13%
O=C(Oc1ccc(=O)n(-c2ccccc2)n1)c1ccc(Cl)cc1	-3	u	6%[57.1 µM]	-15	2%	2%
CCCS(=O)(=O)c1nc(S(=O)(=O)c2ccc(C)cc2)c(NC(C)c2ccccc2)s1 (configuration not stated)	x	35µM*	3%	x	x	x
CCOc1ccc(-c2nnc(SCC(=O)Nc3cc(C)ccc3OC)o2)cc1	x	28µM*	-1%	x	9%	7%
O=C(C[n+]1cccc2cccc(O)c21)c1ccccc1	x	4%	-6%	x	x	x
COc1cc2c(cc1OC)C(c1ccccc1)N(C(=O)CCl)CC2 (configuration not stated)	-3	4.5µM*	3%	-3	-93%	1%
O=C(COC(=O)/C=C/c1ccco1)NC1CCCCC1	3	50µM*	-12%	-21	-17%	3%
COC(=O)c1ccc(COC(=O)CCC(=O)c2cccs2)cc1	-4	17%[57.1 µM]	-3%	-14	10µM*	1%
CN(C)c1ccc(/C=C/c2cccc3cc4ccccc4nc23)cc1	x	u	-5%	x	-68%	x
Cc1ccc(C)c(Cn2c(=O)n(CCCC(=O)NCc3ccc4c(c3)OCO4)c(=O)c3sccc32)c1	x	25%	6%	x	x	-14%
Nc1c(C(=O)NCc2ccco2)nnn1-c1ccccc1	-4	2%[57.1 µM]	6%[57.1 µM]	6	13µM*	5%
CCOc1ccc(C(C)=O)cc1COC(=O)c1ccccc1C(=O)N(C)Cc1ccccc1	-4	50µM*	-6%	-19	-29%	0%
Cc1ccccc1CNC(=O)CN(c1cccc(C)c1C)S(C)(=O)=O	x	15%[57.1 µM]	9%[57.1 µM]	x	x	17%
